Structures are written as SMILES. About 83,000 compounds went through this panel and 20% of them were active in at least one assay; those are over-represented in the sample as a whole.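 Testing used 96-well plates and a 48-hour single-concentration exposure. Example: -40 means 40% of the starting cells died.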 Values without a mark were called inactive. Active and inactive are the calls of the source. The calls were made as follows: active = growth percent below 10; inactive = the rest.

Our source for the growth values is PubChem BioAssay (NCI).

Among the test systems are SK-MEL-2 melanoma; EKVX NSCLC; SN12C renal; UO-31 renal; TK-10 renal; ACHN renal; CAKI-1 renal; A498 renal; CCRF-CEM leukemia; MOLT-4 leukemia.
Common to all, as to assay: NCI-60 one-dose screen, 48 h (100 = growth as untreated, 0 = no growth, -100 = all killed)
What all share (conditions): 10 µM unless noted

With `COc1ccc(C(O)c2cc3c(N)c(C(=O)Nc4cccc(Cl)c4)sc3nc2C)cc1` (stereo not given), the growth is 53.7% in the test with SK-MEL-2 melanoma; 48.4% in the test with EKVX NSCLC; 22.2% in the test with SN12C renal; 45.4% with UO-31 renal; 64% in the test on TK-10 renal; 30.3% in the test on ACHN renal. Further, the growth in the test on CAKI-1 renal was 24.7%; in the test with A498 renal, 8.34% (active); in the test on CCRF-CEM leukemia it was 8.82% (active); in the test on MOLT-4 leukemia, 15.4%.
As for `CC(C)c1ccc(NC(=O)Nc2ccc(NC(=O)c3ccccc3N)cc2)cc1`, the growth with SK-MEL-2 melanoma is 45.3%; in the test on EKVX NSCLC, 48.2%; in the test with SN12C renal, 91.6%; with UO-31 renal it was 20.5%; with TK-10 renal, 65.5%; in the test on ACHN renal, 29.6%. Further, the growth in the test on CAKI-1 renal was 70.7%; with A498 renal, 49.6%; in the test with CCRF-CEM leukemia it was 29%; in the test on MOLT-4 leukemia it was 19.2%.
Turning to `COc1ccc(-c2cc(-c3ccc(OC)cc3)nc(NCCCNc3ccnc4cc(Cl)ccc34)n2)cc1`, the growth is 83.9% with SK-MEL-2 melanoma; 80.4% with EKVX NSCLC; -62.3% (active) in the test with SN12C renal; 48.9% with UO-31 renal; 127% with TK-10 renal; 96.2% in the test with ACHN renal. The growth was 75.3% in the test on CAKI-1 renal, 23.2% in the test on A498 renal, 3.08% (active) in the test on CCRF-CEM leukemia and 1.68% (active) in the test on MOLT-4 leukemia.
For `Cc1ccc(C)c2c1C(O)(C#Cc1ccccc1)c1ccccc1C2(O)C#Cc1ccccc1` (stereo not given), the growth was 15.9% in the test on SK-MEL-2 melanoma; 38.5% in the test with EKVX NSCLC; 71.5% in the test with SN12C renal; 19.6% in the test with UO-31 renal; 58.8% with TK-10 renal; 49.7% in the test on ACHN renal. The growth was 71.9% with CAKI-1 renal, 69.2% in the test on A498 renal, 27.5% in the test with CCRF-CEM leukemia and 19.5% with MOLT-4 leukemia.
With `COc1ccc(-c2ccc(-c3ccc(C(=N)N)cn3)s2)cc1`, the growth with SK-MEL-2 melanoma was 104%; with EKVX NSCLC, 95.6%; in the test on SN12C renal it was 86.7%; with UO-31 renal it was 81.2%; with TK-10 renal, 109%; in the test with ACHN renal, 92%. Moreover, the growth is 87.9% in the test with CAKI-1 renal, 98.8% with A498 renal, 4.28% (active) in the test on CCRF-CEM leukemia and 49.1% with MOLT-4 leukemia.
With `C=CC(=O)NCCOc1cccc(Nc2cc(NCCCNC(=O)C3CCC3)c(Br)cn2)c1`, the growth in the test with SK-MEL-2 melanoma is -43.8% (active); in the test with EKVX NSCLC, -13.6% (active); in the test with SN12C renal it was 3.07% (active); in the test with UO-31 renal, -42.2% (active); in the test on TK-10 renal it was -43.4% (active); in the test with ACHN renal it was 7.24% (active). The growth in the test with CAKI-1 renal is -38.2% (active); in the test on A498 renal it was -54% (active); in the test with CCRF-CEM leukemia, 1.92% (active); in the test with MOLT-4 leukemia it was -10.5% (active).
On to `N#Cc1nc(-c2ccc(F)cc2)oc1S(=O)(=O)N1CCN(c2ccc(F)cc2)CC1`, for which the growth in the test on SK-MEL-2 melanoma was 90.9%; in the test with EKVX NSCLC, 113%; in the test with SN12C renal it was 85%; with UO-31 renal, 81.2%; in the test with TK-10 renal it was 86%; in the test on ACHN renal, 77.5%. Further, the growth in the test on CAKI-1 renal was 100%; in the test on A498 renal, 113%; in the test with CCRF-CEM leukemia it was 4.6% (active); in the test with MOLT-4 leukemia, 1.8% (active).
`CC(=O)Nc1c(Cl)cc(Cl)c2c1Cc1cc([N+](=O)[O-])ccc1-2`: the growth with SK-MEL-2 melanoma is 105%; in the test with EKVX NSCLC it was 59.4%; with SN12C renal, 80.3%; in the test on UO-31 renal it was 91.1%; in the test with TK-10 renal it was 99.4%; with ACHN renal it was 82.3%. Also, the growth in the test with CAKI-1 renal is 84.5%; in the test with A498 renal, 102%; with CCRF-CEM leukemia, 89.7%; in the test with MOLT-4 leukemia, 87%.
On to `CCN(CC)CCCC(C)Nc1ccc2cc(OC)ccc2n1` (stereo not given), for which the growth is 116% in the test with SK-MEL-2 melanoma; 91.4% with EKVX NSCLC; 104% in the test with SN12C renal; 91.3% in the test on UO-31 renal; 106% with TK-10 renal; 107% with ACHN renal. Moreover, the growth with CAKI-1 renal was 101%; in the test on A498 renal, 84.5%; with CCRF-CEM leukemia, 107%; in the test with MOLT-4 leukemia, 116%.
`NC(CSC(c1ccccc1)(c1ccccc1)c1ccc2c(c1)OCO2)C(=O)O` (stereo not given): the growth was -14.6% (active) with SK-MEL-2 melanoma; 43.4% in the test with EKVX NSCLC; 36.7% with SN12C renal; 53% with UO-31 renal; 69.8% in the test with TK-10 renal; 53% in the test on ACHN renal. Also, the growth in the test with CAKI-1 renal is 37%; with A498 renal, 34.3%; in the test on CCRF-CEM leukemia, -6.86% (active); in the test on MOLT-4 leukemia, 7.18% (active).
For the compound `COc1ccc(C(c2cc(OC)c(OC)c(OC)c2)N2CCN(Cc3ccccc3)CC2)cc1` (stereo not given), the growth was 27.4% with SK-MEL-2 melanoma; 82.7% in the test with EKVX NSCLC; 88.4% in the test on SN12C renal; 68.8% in the test on UO-31 renal; 84.8% in the test with TK-10 renal; 92.8% in the test on ACHN renal. Further, the growth in the test on CAKI-1 renal is 66.7%; with A498 renal, 51.9%; in the test with CCRF-CEM leukemia, 68.8%; in the test with MOLT-4 leukemia, 53.5%.
As for `O=C(/C=C\c1ccco1)/C=C/c1ccco1`, the growth in the test on SK-MEL-2 melanoma is 109%; in the test with EKVX NSCLC it was 99.5%; in the test with SN12C renal, 97.7%; in the test with UO-31 renal, 76.3%; with TK-10 renal it was 108%; in the test on ACHN renal it was 110%. Moreover, the growth in the test with CAKI-1 renal is 107%; with A498 renal, 97.5%; in the test with CCRF-CEM leukemia, 8.75% (active); in the test with MOLT-4 leukemia, 112%.
`CC(=O)c1cc(-c2ccccc2N)n(-c2ccc3c(c2)OCO3)c1C`: the growth is 51.6% in the test with SK-MEL-2 melanoma; 50.9% in the test on EKVX NSCLC; 29.1% with SN12C renal; 40.2% in the test on UO-31 renal; 45.6% in the test with TK-10 renal; 21.2% with ACHN renal. The growth with CAKI-1 renal was 41.7%; in the test with A498 renal, -12% (active); in the test on CCRF-CEM leukemia it was 11.8%; in the test with MOLT-4 leukemia, 16.1%.
